We go through 43 sequences from publication PMC7819943, “Rice protein-binding microarrays: a tool to detect cis-acting elements near promoter regions in rice”.

Whole data set: some 35,000 sequences, median “fluorescence intensity (a.u.)” near 10,000, cut for the highest 2% near 52,000. This excerpt belongs to a sample that is enriched for the highest values.

This experiment concerns the target T1, OsWOX13 (Oryza sativa, UniProt Q5QMM3 1-267).
T1 sequence: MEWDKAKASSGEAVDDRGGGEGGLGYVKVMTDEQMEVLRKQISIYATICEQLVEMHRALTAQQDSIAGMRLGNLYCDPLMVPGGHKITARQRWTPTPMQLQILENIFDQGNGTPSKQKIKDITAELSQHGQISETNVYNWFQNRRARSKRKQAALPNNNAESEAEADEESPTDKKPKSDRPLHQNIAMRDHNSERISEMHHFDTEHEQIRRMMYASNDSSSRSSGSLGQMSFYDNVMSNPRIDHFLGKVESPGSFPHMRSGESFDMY
Kind of experiment: protein-binding microarray (RPBM); PBS, 2% BSA, 51.3 ng/ul salmon testes DNA, 50 uM zinc acetate, 200 nM TF, 25 C, 1 h; high values mean tight binding. The conditions noted are these: protein: recombinant; tags: N-terminal polyhistidine and DsRed monomer fusion (pET32a); label: CyDye5-dUTP incorporated in the synthesized complementary strand; 3' TTTTT single-stranded linker to array surface; dsDNA, one strand shown. The essentials: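 The binding signal is fluorescence intensity per array feature (arbitrary units). Readings came from an Axon 4000B scanner after a washed, 2% BSA-blocked, double-stranded custom Agilent array had been incubated for 1 h at 25 °C with 200 nM protein and 50 µM zinc acetate. The protein was a Ni–NTA-purified transcription factor fused N-terminally to polyhistidine and DsRed, expressed in E. coli BL21-CodonPlus.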
As to “TGGATTAAACTAATTTACTGATAAGGTGCGTACAAAATTGCGGAGTCACCTAGTGCAG”, the binding signal is 9850 fluorescence intensity (a.u.).

Turning to “TTTCCATTAATAAATTGAAACATATTGAACTAGATCGTTCCGGAGTCACCTAGTGCAG”, the binding signal is 15600 fluorescence intensity (a.u.).

For “TGTCCTCCTGCTCCTGATTGGATCGGTAGAAAGGTGGCGGCGGAGTCACCTAGTGCAG”, the binding signal was 11000 fluorescence intensity (a.u.).

Turning to “TTAATTAATAATATGTTAATGATTTTCTCATCTTACCTTACGGAGTCACCTAGTGCAG”, the binding signal was 13400 fluorescence intensity (a.u.).

Regarding “TACTACTAATTATTGTCTTCTTAGTAATCACCAAGTGTGCCGGAGTCACCTAGTGCAG”, the binding signal is 20700 fluorescence intensity (a.u.).

On to “CAAATTTATAATAATTAAAATTTAATTAATTATGTGTTAACGGAGTCACCTAGTGCAG”, for which the binding signal is 57700 fluorescence intensity (a.u.).

For the sequence “TTATTAGATTGACTATAGATAAATTAGATAAATTGGAGTTCGGAGTCACCTAGTGCAG”, the binding signal was 53600 fluorescence intensity (a.u.).

Regarding “AGCTATTAGTAGATTGGCTATAAATGAATTGGAGTTAGTACGGAGTCACCTAGTGCAG”, the binding signal is 14900 fluorescence intensity (a.u.).

Take “CAAAACTGAGTACATTGGATTGGACCATCTAAAAGGAAATCGGAGTCACCTAGTGCAG”: the binding signal was 4580 fluorescence intensity (a.u.).

Take “GGTCGATCCATCGATTGATGGATCAATAATGCAAGCAAGCCGGAGTCACCTAGTGCAG”: the binding signal is 5030 fluorescence intensity (a.u.).

“ATGAAAGATTGATATGTTGACATGTTCACAGATGAACTTACGGAGTCACCTAGTGCAG”: the binding signal was 17200 fluorescence intensity (a.u.).

On to “ATCAATCAATCAATCAATCAGCAAAGAGCATCCCAAACAACGGAGTCACCTAGTGCAG”, for which the binding signal is 33900 fluorescence intensity (a.u.).

In the case of “AATAATAATTAATTATAGTAATTAATCATTAATTTTGTACCGGAGTCACCTAGTGCAG”, the binding signal is 64100 fluorescence intensity (a.u.).

With “ATTAATTAACAATAATAAGTGATTAATAATTAATTAATCGCGGAGTCACCTAGTGCAG”, the binding signal was 44200 fluorescence intensity (a.u.).

As for “GATTTATTGACATCTATATGAATATAGACATTGATAAAAGCGGAGTCACCTAGTGCAG”, the binding signal was 8710 fluorescence intensity (a.u.).

For the sequence “GAGAGATGATGGGCTGGTTTGGTTTGAGGCCTAAATTAGGCGGAGTCACCTAGTGCAG”, the binding signal was 3660 fluorescence intensity (a.u.).

As for “TCGTGATGACAGTTTACTCTTTAAATGAGAGTAATTAACTCGGAGTCACCTAGTGCAG”, the binding signal is 17400 fluorescence intensity (a.u.).

Consider “ATGTAAATCAATTGTTTAGTGTTGGATCTATAAGCAACATCGGAGTCACCTAGTGCAG”, for which the binding signal is 4370 fluorescence intensity (a.u.).

Consider “ATTTTGGTTTCTGTTATTGACAAAACAACTCACTCATTCCCGGAGTCACCTAGTGCAG”, for which the binding signal was 3480 fluorescence intensity (a.u.).

For “GAGGGCAAGGCCCAGGGAAGCATATCTTGATAGTCGATATCGGAGTCACCTAGTGCAG”, the binding signal was 65500 fluorescence intensity (a.u.).

For the sequence “TAAAATTAAATTTACAAGGGTTAATTCGCGAGTAATAACGCGGAGTCACCTAGTGCAG”, the binding signal is 12300 fluorescence intensity (a.u.).

With “ATATAAATTTGGAACAAATTCAACATCATGTTATCCTAGGCGGAGTCACCTAGTGCAG”, the binding signal was 4060 fluorescence intensity (a.u.).

On to “TAATTAATTGATTAATGACTAAACTTGGCCATCAACCGCTCGGAGTCACCTAGTGCAG”, for which the binding signal was 64800 fluorescence intensity (a.u.).

With “ATGATTGATTGCTTTTCCTAAATCCTAACCATGATGCTGTCGGAGTCACCTAGTGCAG”, the binding signal was 65000 fluorescence intensity (a.u.).

Take “ACTGAACAAATTGAGCATGGTGTATATGTCACATTTTCTACGGAGTCACCTAGTGCAG”: the binding signal was 6220 fluorescence intensity (a.u.).

For “TCTAACTGTGGATAATATCTGACAGGAAATTTGATATCAACGGAGTCACCTAGTGCAG”, the binding signal is 6210 fluorescence intensity (a.u.).

For “ATTTCTGATTGGTGAGATGGGTGATTCGGTAGGCCATTGGCGGAGTCACCTAGTGCAG”, the binding signal was 40100 fluorescence intensity (a.u.).

For the sequence “GCCTGATTATCCATTGTTCATCCTGCCATATTGATTTCAGCGGAGTCACCTAGTGCAG”, the binding signal is 30300 fluorescence intensity (a.u.).

Turning to “TTAAATTTTCTATATAAATCTATTCAAATCTGCATAAATGCGGAGTCACCTAGTGCAG”, the binding signal is 3870 fluorescence intensity (a.u.).

Regarding “TTTTAATTACTGATCTTCTTACAATTGCTTTTATGCTGTCCGGAGTCACCTAGTGCAG”, the binding signal is 19700 fluorescence intensity (a.u.).

Turning to “GGATTAATAGATAGTCTGACTTTTCTGATAACTATTTAAGCGGAGTCACCTAGTGCAG”, the binding signal was 28400 fluorescence intensity (a.u.).

With “TGATTAATTAGCGAGAGTAATTAATTAATTATAGCCTGCGCGGAGTCACCTAGTGCAG”, the binding signal is 61600 fluorescence intensity (a.u.).

Consider “GGTTAATTATGCGAAAGAGAATCTTAATCCCAGGGGCTTTCGGAGTCACCTAGTGCAG”, for which the binding signal was 17600 fluorescence intensity (a.u.).

In the case of “CTAACTCAATGATTAAAATCTCGCCAGATCCCTCCTGCGTCGGAGTCACCTAGTGCAG”, the binding signal is 16700 fluorescence intensity (a.u.).

Regarding “GGACAGATTAACTATCACTTAATTTCAGGTTTCCATGTATCGGAGTCACCTAGTGCAG”, the binding signal is 22700 fluorescence intensity (a.u.).

On to “ATTGTTGCTGCTGCTGGATTGATTAGTGGTTAAGCAGATTCGGAGTCACCTAGTGCAG”, for which the binding signal is 5320 fluorescence intensity (a.u.).

“TGGCACACTAATTAGGGAGAAAATCTCTATCTTGTGTTGTCGGAGTCACCTAGTGCAG”: the binding signal was 9710 fluorescence intensity (a.u.).

Consider “TCTGGGTGATTTGTTGCAAAAGAATATTTTAATTCACTGCCGGAGTCACCTAGTGCAG”, for which the binding signal was 14000 fluorescence intensity (a.u.).

With “AATTGTCCCTGATTGACACCTCTTACTTGACCCTTCTTTCCGGAGTCACCTAGTGCAG”, the binding signal is 42600 fluorescence intensity (a.u.).

For “TTTGATTTATATGCCATTGCCTTTGCTGAACAGAAAAGCTCGGAGTCACCTAGTGCAG”, the binding signal was 37600 fluorescence intensity (a.u.).

Consider “GTGCTGTGATTGGCCGCGCGGGATTTCCTGGGCGGGCGGGCGGAGTCACCTAGTGCAG”, for which the binding signal is 22600 fluorescence intensity (a.u.).

Consider “GAGCCTAATTAATTCGTGATTAGCCTAATGACGGATTAATCGGAGTCACCTAGTGCAG”, for which the binding signal is 57400 fluorescence intensity (a.u.).

On to “AGCGCAACTAATTAAACTAGGCTTATCAGGCGACAGCGGCCGGAGTCACCTAGTGCAG”, for which the binding signal was 4920 fluorescence intensity (a.u.).
